Source: PubChem
Only some compounds are listed: those with a hit (about 1.1% of all), similar ones and a draw of the others.
LAP4-GFP MLPCN = yeast TOR pathway LAP4-GFP modulation; GFP response vs DMSO, % at 10 µM; actives 0.34% (n = 320,000); AID 2023; S. cerevisiae LAP4-GFP multiplex, flow cytometry GFP, 3 h; median GFP as percent of DMSO wells;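 active = GFP response vs DMSO above a set limit, about the screen mean plus 3 SD, cut at about 150% in these data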
MEP2 TOR yeast = modulators of TOR pathway MEP2-GFP in S. cerevisiae. S. cerevisiae MEP2-GFP strain, flow cytometry GFP, 3 h; 100% = DMSO control level. GFP response vs DMSO, % at 10 µM. actives 0.51% (n = 330,000);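 active = GFP response versus DMSO above a set limit, roughly screen mean plus 3 SD, cut at about 180% in these data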;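 also: median GFP fluorescence of the barcode-gated MEP2-GFP cells per well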
RPL19A-GFP yeast = yeast TOR pathway RPL19A-GFP modulation; percent response vs DMSO, % at 10 µM; actives 0.3% (n = 330,000); AID 2025; S. cerevisiae RPL19A-GFP strain, flow cytometry, 3 h; hits give low values;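 active = percent response vs DMSO below 50%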;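 also: median channel GFP fluorescence of the barcoded RPL19A-GFP strain; ratio of sample median GFP to plate DMSO average so 100% = DMSO; lower means less RPL19A-GFP as with rapamycin TOR inhibition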
CIT2 TOR yeast = modulators of TOR pathway CIT2-GFP in S. cerevisiae | S. cerevisiae CIT2-GFP strain, flow cytometry, 3 h; 100 means same as DMSO wells | GFP response vs DMSO, % at 10 µM | actives 0.065% (n = 320,000) | AID 2029;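 active = GFP response relative to DMSO above a set limit, near the screen mean plus 3 SD, cut at about 150% in these data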;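 also: ratio of well median GFP fluorescence to mean of DMSO wells on the plate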
AGP1 TOR yeast = yeast TOR pathway AGP1-GFP modulation; S. cerevisiae AGP1-GFP multiplex flow cytometry, 3 h; GFP as percent of DMSO wells; GFP response vs DMSO, % at 10 µM; actives 0.02% (n = 320,000); AID 2066;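 active = GFP response relative to DMSO above a set limit, near screen average plus 3 SD, cut at about 150% in these data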;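 also: median GFP channel fluorescence of the gated AGP1 strain per well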
VLA-4 inh = inhibition in a human VLA-4 binding assay | P13612 | VLA-4 expressing cells, ligand binding flow cytometry | inhibition, % (about 7 µM as worked out from the volumes in the protocol) | actives 0.2% (n = 330,000) | AID 2557; in the data active = inhibition above about 50%
Target sequence (P13612 whole entry, looked up): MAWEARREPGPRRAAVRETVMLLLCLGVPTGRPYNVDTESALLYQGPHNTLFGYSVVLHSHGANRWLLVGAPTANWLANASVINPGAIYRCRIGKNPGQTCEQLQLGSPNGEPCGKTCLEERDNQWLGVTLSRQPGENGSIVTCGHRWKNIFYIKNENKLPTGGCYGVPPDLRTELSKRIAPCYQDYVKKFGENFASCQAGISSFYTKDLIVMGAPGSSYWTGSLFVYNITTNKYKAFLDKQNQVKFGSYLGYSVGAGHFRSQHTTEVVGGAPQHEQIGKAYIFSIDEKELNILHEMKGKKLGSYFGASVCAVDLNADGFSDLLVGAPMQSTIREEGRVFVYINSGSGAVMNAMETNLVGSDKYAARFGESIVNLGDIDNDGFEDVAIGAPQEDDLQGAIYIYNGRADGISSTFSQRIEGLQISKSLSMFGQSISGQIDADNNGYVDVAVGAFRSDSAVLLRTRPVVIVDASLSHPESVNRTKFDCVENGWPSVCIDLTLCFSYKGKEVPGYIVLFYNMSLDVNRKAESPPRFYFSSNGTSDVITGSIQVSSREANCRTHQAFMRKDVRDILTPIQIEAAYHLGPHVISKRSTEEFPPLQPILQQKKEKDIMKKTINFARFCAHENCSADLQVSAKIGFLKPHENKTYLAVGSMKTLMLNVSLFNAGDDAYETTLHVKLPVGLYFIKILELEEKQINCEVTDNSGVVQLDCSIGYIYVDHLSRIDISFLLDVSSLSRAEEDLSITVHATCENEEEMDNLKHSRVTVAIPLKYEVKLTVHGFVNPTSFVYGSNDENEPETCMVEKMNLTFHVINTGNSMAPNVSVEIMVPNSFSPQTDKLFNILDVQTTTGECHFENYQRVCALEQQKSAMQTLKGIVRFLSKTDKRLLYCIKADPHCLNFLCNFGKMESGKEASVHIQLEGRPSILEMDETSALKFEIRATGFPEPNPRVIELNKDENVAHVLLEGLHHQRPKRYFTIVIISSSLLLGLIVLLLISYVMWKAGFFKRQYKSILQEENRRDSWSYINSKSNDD
VLA-4 mod pick = human VLA-4 allosteric modulation in cherry picked compounds | shares compounds with VLA-4 inh | U937 cells, HUTS-21 LIBS mAb binding, flow cytometry; LDV ligand present at threefold Kd | inhibition, % at 6.7 µM | actives 2% (n = 1,300) | AID 2813; in the data active = inhibition above about 40%;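 also: 0% = ligand without compound and 100% = no ligand background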
* hit, by the source's call; ! = a repeat was not active.

Results for O=C(NCCc1ccc(F)cc1)C1CCN(C(=O)Nc2ccccc2)CC1 ?
LAP4-GFP MLPCN: 103; MEP2 TOR yeast: 100; RPL19A-GFP yeast: 97; CIT2 TOR yeast: 98; AGP1 TOR yeast: 105; VLA-4 inh: 58*; VLA-4 mod pick: 0

How did CCOC(=O)C1=C(C)N(c2ccc(C)cc2)C(=O)/C1=C\c1ccc(O)c(OC)c1 do in these assays?
LAP4-GFP MLPCN: 112; MEP2 TOR yeast: 105; RPL19A-GFP yeast: 100; CIT2 TOR yeast: 95; AGP1 TOR yeast: 106; VLA-4 inh: 18

Results for Nc1ncnc2nc[nH]c12 ?
LAP4-GFP MLPCN: 101; MEP2 TOR yeast: 102; RPL19A-GFP yeast: 100; CIT2 TOR yeast: 81; AGP1 TOR yeast: 88; VLA-4 inh: 58*!; VLA-4 mod pick: -9

How did CCc1ccc([C@H]2C(C(=O)O)=C[C@@H](C(C)(C)C)N2S(=O)(=O)c2ccc(C)cc2)cc1 do in these assays?
LAP4-GFP MLPCN: 113; MEP2 TOR yeast: 96; RPL19A-GFP yeast: 101; CIT2 TOR yeast: 86; AGP1 TOR yeast: 101; VLA-4 inh: 26; VLA-4 mod pick: 1

How did CCOC(=O)N1CCN(C(=O)c2cccc(S(=O)(=O)Nc3ccccc3Cl)c2)CC1 do in these assays?
LAP4-GFP MLPCN: 95; MEP2 TOR yeast: 107; RPL19A-GFP yeast: 97; CIT2 TOR yeast: 89; AGP1 TOR yeast: 96; VLA-4 inh: 28

Results for COc1cc(OC)c(/C=C2\C(=O)Nc3ccccc32)c(OC)c1 ?
LAP4-GFP MLPCN: 141; MEP2 TOR yeast: 102; RPL19A-GFP yeast: 100; CIT2 TOR yeast: 68; AGP1 TOR yeast: 78; VLA-4 inh: -9

How did C=C(C)CN(CC)C(=O)CN1C(=O)NC(C)(c2ccc3ccccc3c2)C1=O (stereo not drawn) do in these assays?
LAP4-GFP MLPCN: 103; MEP2 TOR yeast: 104; RPL19A-GFP yeast: 102; CIT2 TOR yeast: 111; AGP1 TOR yeast: 113; VLA-4 inh: 50*; VLA-4 mod pick: -13

What do the screens show for `CCC(C)NC(=O)C1CCC(CNS(=O)(=O)c2cccc3nsnc23)CC1` (stereo not drawn)?
LAP4-GFP MLPCN: 88; MEP2 TOR yeast: 94; RPL19A-GFP yeast: 98; CIT2 TOR yeast: 92; AGP1 TOR yeast: 93; VLA-4 inh: -1

How did CC(=O)N[C@H](Cc1c[nH]c2ccccc12)C(=O)O do in these assays?
LAP4-GFP MLPCN: 103; MEP2 TOR yeast: 100; RPL19A-GFP yeast: 94; CIT2 TOR yeast: 79; AGP1 TOR yeast: 84; VLA-4 inh: 50*; VLA-4 mod pick: 2

Results for CCOc1ccc(S(=O)(=O)Nc2ccccc2C(=O)N(C)C2CCN(C)CC2)cc1 ?
LAP4-GFP MLPCN: 95; MEP2 TOR yeast: 100; RPL19A-GFP yeast: 93; CIT2 TOR yeast: 94; AGP1 TOR yeast: 94; VLA-4 inh: 50*; VLA-4 mod pick: -10

What do the screens show for `CN(C)c1cccc(C(=O)OCC(=O)N(C)c2ccccc2)c1`?
LAP4-GFP MLPCN: 112; MEP2 TOR yeast: 95; RPL19A-GFP yeast: 98; CIT2 TOR yeast: 82; AGP1 TOR yeast: 97; VLA-4 inh: -8; VLA-4 mod pick: 0

Results for O=C(Nc1ccccc1)Nc1ccncc1 ?
LAP4-GFP MLPCN: 99; MEP2 TOR yeast: 97; RPL19A-GFP yeast: 104; CIT2 TOR yeast: 98; AGP1 TOR yeast: 92; VLA-4 inh: 62*; VLA-4 mod pick: -10

What do the screens show for `CC(=O)NC(Cc1cccc(C)c1)C(=O)NC1CCN(c2ncccc2[N+](=O)[O-])CC1` (stereo not drawn)?
LAP4-GFP MLPCN: 91; MEP2 TOR yeast: 95; RPL19A-GFP yeast: 100; CIT2 TOR yeast: 100; AGP1 TOR yeast: 97; VLA-4 inh: -6

Results for CCC(=O)c1cn(CC(=O)Nc2ccc(C)cc2)c2ccccc12 ?
LAP4-GFP MLPCN: 70; MEP2 TOR yeast: 90; RPL19A-GFP yeast: inconclusive; CIT2 TOR yeast: inconclusive; AGP1 TOR yeast: 82; VLA-4 inh: 5; VLA-4 mod pick: 2

What do the screens show for `COc1ccccc1NC(=O)CSc1nccn1Cc1ccccc1`?
LAP4-GFP MLPCN: 129; MEP2 TOR yeast: 98; RPL19A-GFP yeast: 94; CIT2 TOR yeast: 95; AGP1 TOR yeast: 102; VLA-4 inh: -6

How did O=C(NNC(=O)C1CCN(C(=O)Nc2ccccc2)CC1)c1ccc([N+](=O)[O-])cc1 do in these assays?
LAP4-GFP MLPCN: 99; MEP2 TOR yeast: 92; RPL19A-GFP yeast: 98; CIT2 TOR yeast: 92; AGP1 TOR yeast: 93; VLA-4 inh: -8

Results for COc1ccc([C@H]2C(C(=O)O)=C[C@@H](C(C)(C)C)N2S(=O)(=O)c2ccc(C)cc2)cc1OC ?
LAP4-GFP MLPCN: 100; MEP2 TOR yeast: 97; RPL19A-GFP yeast: 100; CIT2 TOR yeast: 93; AGP1 TOR yeast: 99; VLA-4 inh: 40; VLA-4 mod pick: 1

What do the screens show for `CC(C)(C)[C@@H]1C=C(C(=O)O)[C@H](c2ccc(Cl)cc2)N1S(=O)(=O)c1ccccc1`?
LAP4-GFP MLPCN: 105; MEP2 TOR yeast: 100; RPL19A-GFP yeast: 98; CIT2 TOR yeast: 86; AGP1 TOR yeast: 101; VLA-4 inh: 26; VLA-4 mod pick: 0

Results for CCOc1ccc(S(=O)(=O)Nc2cc(OC)ccc2OC)cc1 ?
LAP4-GFP MLPCN: 96; MEP2 TOR yeast: 102; RPL19A-GFP yeast: 100; CIT2 TOR yeast: 99; AGP1 TOR yeast: 100; VLA-4 inh: 53*; VLA-4 mod pick: 56*

How did O=C(CN1C(=O)c2ccccc2S1(=O)=O)NC1CC2CCC1C2 (stereo not drawn) do in these assays?
LAP4-GFP MLPCN: 100; MEP2 TOR yeast: 113; RPL19A-GFP yeast: 101; CIT2 TOR yeast: 104; AGP1 TOR yeast: 108; VLA-4 inh: 51*; VLA-4 mod pick: 5

Results for CCCC1=C(C(=O)OCC)C(c2cccnc2)n2nc(C)nc2N1 (stereo not drawn) ?
LAP4-GFP MLPCN: 103; MEP2 TOR yeast: 91; RPL19A-GFP yeast: 93; CIT2 TOR yeast: 104; AGP1 TOR yeast: 103; VLA-4 inh: 25

How did Cc1ccc(S(=O)(=O)N2[C@@H](c3ccc(C(C)(C)C)cc3)C(C(=O)O)=CC[C@H]2c2cccs2)cc1 do in these assays?
LAP4-GFP MLPCN: 103; MEP2 TOR yeast: 101; RPL19A-GFP yeast: 105; CIT2 TOR yeast: 90; AGP1 TOR yeast: 101; VLA-4 inh: 60*; VLA-4 mod pick: 2

What do the screens show for `CCN1/C(=C\C(=S)Nc2ccccc2)Sc2ccccc21`?
LAP4-GFP MLPCN: 146; MEP2 TOR yeast: 97; RPL19A-GFP yeast: 91; CIT2 TOR yeast: 98; AGP1 TOR yeast: 98; VLA-4 inh: -7

How did N#CCCN(C(=O)COC(=O)CCc1nc2ccccc2c(=O)[nH]1)c1ccccc1F do in these assays?
LAP4-GFP MLPCN: 99; MEP2 TOR yeast: 105; RPL19A-GFP yeast: 98; CIT2 TOR yeast: 101; AGP1 TOR yeast: 94; VLA-4 inh: 51*; VLA-4 mod pick: 2

What do the screens show for `c1ccc2c(c1)OCC(CNCC1COc3ccccc3O1)O2` (stereo not drawn)?
LAP4-GFP MLPCN: 90; MEP2 TOR yeast: 99; RPL19A-GFP yeast: 103; CIT2 TOR yeast: 101; AGP1 TOR yeast: 97; VLA-4 inh: 14
